# Compounds with a hit are over-represented: about 6.5% of the library has one in this group of screens.
# HCMV antiviral: qHTS Assay for inhibitors of the human cytomegalovirus (HCMV); HFF cells, HCMV-luciferase reporter, 72 h; stronger effect = lower value; activity change, negative = inhibition, % at 57.5 µM; hit rate 4.5% among 410,000; in the data active = activity change below about -60%; inconclusive = no clear call, values can overlap the other calls; inactive = above about -39%
#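 HFF cells seeded 16 h at 37C, treated with compounds, infected with luciferase-reporter HCMV at MOI 1 PFU/cell; luciferase read at 72 h post infection, normalized to buffer-only and Salinomycin controls.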
# Marburg entry inh: qHTS for inhibitors of binding or entry into cells for Marburg Virus. Marburg virus pseudotyped entry inhibition, cell reporter. Potency, µM (titrated, usually from 37.8 µM), for the others: at the highest dose activity change, negative = inhibition, actives largely listed as inhibitors. hit rate 1.8% among 300,000. AID 540276, 2011; calls by dose curve; tested in HEK293 cells; also: potency is read from the fitted curve at half-maximal effect
# Lassa entry inh: qHTS for Inhibitors of binding or entry into cells for Lassa Virus; Lassa virus pseudotype entry inhibition, cell reporter; Potency, µM (series often up to 37.9 µM), for the others: top-dose activity change, negative = inhibition, hits mostly inhibitors; hit rate 1.2% among 300,000; AID 540256, 2011; calls by dose curve; tested in HEK293 cells; also: potency is read from the fitted curve at half-maximal effect; nearly all actives have a fitted effect of over 50% in size
# VACV Venus inh: qHTS for Stage-Specific Inhibitors of Vaccinia Orthopoxvirus: Venus Reporter Primary qHTS | Potency, µM (series often up to 36.5 µM), inactives show top-dose activity change, negative = inhibition, hits mostly inhibitors | hit rate 0.46% among 330,000 | Vaccinia virus Venus reporter expression, fluorescence; calls by dose curve; tested in A549 cells; also: potency is read from the fitted curve at half-maximal effect; nearly all actives have a fitted effect of over 30% in size
# FMDV inh: High Throughput Screening for Foot and Mouth Disease Virus Antivirals; FMDV antiviral cell-based qHTS; Potency, µM (top dose mostly 57.9 µM), for the others: top-dose activity change, negative = inhibition, hits mostly inhibitors; hit rate 1.2% among 410,000; calls by dose curve; tested in HEK293T cells; also: read-out not given here; potency is read from the fitted curve at half-maximal effect; nearly all actives have a fitted effect of over 45% in size
# Vaccinia mCherry: qHTS for Stage-Specific Inhibitors of Vaccinia Orthopoxvirus: mCherry Reporter Primary qHTS; Vaccinia virus mCherry reporter infection, fluorescence; AID 720579, 2013; hit rate 0.63% among 310,000; Potency, µM (series often up to 36.5 µM), for inactives: top-dose activity change, negative = inhibition, usual class: inhibitors; calls by dose curve; tested in A549 cells; also: potency is read from the fitted curve at half-maximal effect; nearly all actives have a fitted effect of over 35% in size
# * hit, by the source's call; i = inactive; ? = inconclusive; / = not tested or not shown; [ ] = dose if it differs, or a comment. % is scaled to controls: 0 for no effect and ±100 for the full control effect.
SMILES,HCMV antiviral,Marburg entry inh,Lassa entry inh,VACV Venus inh,FMDV inh,Vaccinia mCherry
O=C(c1cccs1)N1CCCc2cc(NS(=O)(=O)c3ccc(Br)cc3)ccc21,?,/,3.5%[46.1 µM],-24.9%,-25.0%,-11.6%
CCN1CCOC(=O)C1CC(=O)Nc1cc(Cl)ccc1C (configuration not stated),-1.4,-11.8%[46.1 µM],9.5%[46.1 µM],-5.0%[7.34 µM],-10.4%,-10.3%[7.34 µM]
Cc1cc(C)nc(NC(=O)c2c(Cl)cccc2Cl)n1,13.4,10.7%[46.1 µM],9.0%,-14.2%,-6.8%,-4.4%
O=C(c1ccc(Oc2ccc([N+](=O)[O-])cc2)cc1)N1CCCCCC1,-24.8,5.62µM*,?,-12.7%,-22.0%,i
Cc1cccc(Nc2nc(N)nc(CCl)n2)c1C,-96.5*,?,?,?,1.0%,?
Cc1ccc(C)c(NC(=O)COC(=O)c2cccc3c2C(=O)c2ccccc2C3=O)c1,?,?,?,-27.5%,?,-10.5%
S=c1[nH]nc(CN2CCCC2)n1Cc1ccccc1,-22.3,?,13.3%,1.0%,-5.8%,i
CC(=O)c1ccccc1NC(C(=O)Nc1c(C)cccc1C)C1CCCC1 (configuration not stated),-5.4,/,/,/,/,/
COc1ccccc1NC(=O)c1oc2ccccc2c1NC(=O)c1cccc(OC)c1OC,0.6,1.1%[46.1 µM],-15.3%[46.1 µM],-21.3%,-6.9%,-29.4%
C[C@@H]1CN(Cc2ccc3c(c2)CN(Cc2cccn2-c2ccccn2)CCO3)C[C@H](C)O1,/,/,/,4.9%,-8.4%,-8.8%
COCc1c(C(=O)N2CC3CCC2C3)cnn1-c1nccc(-c2ccccc2OC)n1 (configuration not stated),/,/,/,-9.3%,31.2%,-19.5%
CCOC(=O)c1cnc(N2CC2)nc1N,-68.4*,10µM*,?,14.8%,-0.1%,i
CCOC(=O)c1cccn1C1C(=O)N(Cc2ccc(Cl)nc2)c2c(F)cccc21 (configuration not stated),-4.6,/,/,/,/,/
COc1ccc(CNc2nc3ccccc3n2Cc2ccc(Cl)cc2)cc1OC,-33.0,11.2µM*,?,-23.2%,-11.1%,-28.4%
COc1cc(NC(=O)c2c(-c3ccc(C)cc3)nnc3ccccc23)cc(OC)c1OC,0.0,/,?,-19.2%,23.7%,-26.8%
C=C[C@]1(C)C=C2CC[C@H]3[C@@](C)(CCC[C@@]3(C)C(=O)O)[C@@H]2CC1,/,/,/,-17.5%,-14.0%,i
O=C(CN1CCN(c2cccc(C(F)(F)F)c2)CC1)NCc1ccccc1,6.5,3.1%,8.91µM*,-22.5%,-25.0%,-16.7%
C=CCN1C(c2cccc(C(F)(F)F)c2)=CS/C1=C(\C#N)c1nnc(N2CCOCC2)n1-c1ccccc1,-4.6,/,/,-24.8%,-19.2%,-3.3%
COc1ccc(COC(=O)NNC(=O)c2ccccc2Cl)cc1,18.6,0.8%,3.98µM*,-10.8%,-11.2%,/
CCOC(=O)c1cnc(SC)nc1N,48.9,29.5%,11.1%,1.4%,12.8%,/
CC(C)=CCN1C(=O)[C@@]2(CC(C)=C[C@@H](COCc3ccccc3)O2)c2ccccc21,/,2.9%[14.2 µM],?,/,/,/
CC(C)CCNC(=O)Nc1ccc2c(c1)N(C)C(=O)c1ccccc1S2,-31.2,1.9%[46.1 µM],?,-15.9%,3.0%,-23.6%
CCCN(C(=O)CCl)C1=CCCCC1,-100.4*,3.6%[46.1 µM],?,-10.8%,?,-19.1%
Cc1cc(C(=O)N/N=C/c2ccncc2)c(C)o1,17.7,-12.7%,-4.9%,-0.9%,0.0%,-14.5%
NC(=O)c1nnn(Cc2cc(Cl)c(C(=O)c3ccc(Cl)cc3)c(Cl)c2)c1N,-91.2*,/,/,-16.8%,?,-27.8%
O=C(CCN1C(=O)/C(=C/c2cccs2)SC1=S)N1CCCCC1,-39.6,?,?,?,24.7%,?
O=C(Nc1ccccc1N1CCOCC1)c1ccc(Br)o1,-62.9*,-5.5%,-10.0%,/,23.2%,/
O=C(Nc1cc2c3c(c1)C1CCCC1CN3CC1CCCC21)c1ccccc1 (configuration not stated),-68.8*,-16.1%,-26.0%,/,-27.8%,/
O=C(C[n+]1cccc(Br)c1)c1ccc(-c2ccccc2)cc1,-74.4*,/,/,-17.3%,4.8%,-4.0%
CC1Cc2ccccc2N1S(=O)(=O)c1cccc(C(=O)NCc2ccncc2)c1 (configuration not stated),-88.5*,7.94µM*,-20.4%,?,-29.7%,-25.0%

# Bioassay records: PubChem, National Center for Advancing Translational Sciences (NCATS)
